Experimental data: PubChem BioAssay
Calls of active or inactive are those of the source.

Assays:
[1] = system: PRMT1 (protein arginine N-methyltransferase 1); assay: PRMT1 binders on small-molecule microarrays, primary screen, biochemical, small-molecule microarray, 635 nm fluorescence (AID 1088); conditions: small-molecule microarray binding, higher = more signal;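 also: binding of Prmt1 protein to compounds spotted on small-molecule microarray slides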
[2] = yeast growth modulation, basal conditions, primary screen, YJM789 clinical isolate, OD600, 24 h (AID 1089);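 also: growth of clinical yeast isolate S. cerevisiae YJM 789 seeded 1000 cells per well; test concentration not given here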; conditions: S. cerevisiae YJM789 growth, higher = more signal, called active from +8 up or from −8 down
[3] = fission yeast growth modulation, primary screen, strain 972, OD600, 24 h, no modulator (AID 1090);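 also: basal condition with compound alone and no growth modifier present; test concentration not given here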; conditions: S. pombe 972 growth, higher = more signal, called active from +8 up or from −8 down
[4] = S. cerevisiae growth modulation with rapamycin, primary screen, strain BY4716, OD600, 96 h (AID 1091); conditions: higher = more signal, called active from +8 up or from −8 down; also: test concentration not given here
[5] = biological target: Torsin-1A-interacting protein 2 (Homo sapiens) (UniProt Q8NFQ8); assay: LULL1 binders on small-molecule microarray, primary screen, cell lysate, human LULL1 lysate, 635/667 nm fluorescence (AID 1092); conditions: hLULL1 lysate binding, 635 nm fluorescence, higher = more signal;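 also: probe is lysate of COS7 cells overexpressing human LULL1; score merges per-feature 667 nm fluorescence with signal-to-noise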
[6] = E. coli growth modulation, two-sided OD650, primary screen, E. coli filamentation project, strain DRC41, 24 h (AID 1093); conditions: OD650, 24 h, higher = more signal, called active from +8 up or from −8 down;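 also: MC1000 strain lacking acrAB efflux and sulA so SOS filamentation is blocked; test concentration not given here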
[7] = small-molecule microarray binders of probe aLefty2, primary screen, biochemical, biotinylated probe, 635/667 nm fluorescence (AID 1094); conditions: higher = more signal;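 also: score merges spot fluorescence near 667 nm with spot signal-to-noise ratio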
[8] = system: Noggin (protein binding on small-molecule microarray); assay: Noggin binders on small-molecule microarray, primary screen, biochemical, 635/667 nm fluorescence (AID 1095); conditions: 635 nm fluorescence, higher = more signal;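 also: score merges 667 nm feature fluorescence with signal to noise over triplicate slides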
[9] = biological target: Neurogenic locus notch homolog protein 3 (Homo sapiens) (UniProt Q9UM47); assay: NOTCH3 binders on small-molecule microarray, primary screen, biochemical, 635/667 nm fluorescence (AID 1096); conditions: NOTCH3 binding, 635 nm fluorescence, higher = more signal
[10] = small-molecule microarray binders of probe aEGFR, primary screen, biochemical, biotinylated probe, 635/667 nm fluorescence (AID 1097); conditions: higher = more signal;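 also: probe is a biotinylated anti-EGFR antibody binding compounds printed on slides; score combines fluorescence near 667 nm and signal to noise of each spot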
[11] = system: Plasmodium falciparum Sir2 (PF13_0152, Sir2A); assay: pfSir2 binders on small-molecule microarrays, primary screen, biochemical, small-molecule microarray, 635 nm fluorescence (AID 1098); conditions: small-molecule microarray binding, fluorescence 635 nm; higher = more signal;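 also: score merges spot fluorescence intensity with its signal-to-noise ratio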
[12] = small-molecule microarray binders of probe aDKK1, primary screen, biochemical, biotinylated probe, 635/667 nm fluorescence (AID 1099); conditions: higher = more signal;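 also: score merges 667nm spot fluorescence with signal to noise across triplicate slides; reference of the scale not given here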
[13] = small-molecule microarray binders of probe aCHRDL2, primary screen, biochemical, biotinylated probe, 635/667 nm fluorescence (AID 1100); conditions: higher = more signal
[14] = splicing luciferase reporter signal modulators, primary screen, spliceosome inhibition project, cell-based, HEK293, splice +/- reporter (AID 1101); conditions: luminescence, 24 h, higher = more signal, called active from +8 up or from −8 down;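 also: HEK293 cells carrying a splicing-competent luciferase reporter gene; test concentration not given here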
[15] = biological target: Fibroblast growth factor 10 (Homo sapiens) (UniProt O15520); assay: FGF10 binders on small-molecule microarrays, primary screen, biochemical, small-molecule microarray, 635 nm fluorescence (AID 1102); conditions: FGF10 binding, fluorescence 635 nm, higher = more signal
[16] = system: glycogen synthase kinase-3 (GSK3A per assay name; protocol says GSK3B); assay: GSK3 binders on small-molecule microarrays, primary screen, biochemical, small-molecule microarray, 635 nm fluorescence, GSK3A (AID 1103); conditions: small-molecule microarray binding, fluorescence 635 nm; higher = more signal; also: the record names both GSK3A and GSK3B
[17] = biological target: Epidermal growth factor receptor (Homo sapiens) (UniProt P00533); assay: EGFR binders on small-molecule microarrays, primary screen, biochemical, small-molecule microarray, 635 nm fluorescence (AID 1104); conditions: EGFR binding, higher = more signal;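 also: score merges 667 nm emission intensity with spot signal to noise over triplicate slides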
[18] = biological target: Follistatin-related protein 3 (Homo sapiens) (UniProt O95633); assay: FSTL3 binders on small-molecule microarrays, primary screen, biochemical, small-molecule microarray, 635 nm fluorescence (AID 1105); conditions: FSTL3 binding, higher = more signal;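 also: score merges emission near 667 nm and signal to noise per printed spot across three slides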
[19] = biological target: Dickkopf-related protein 1 (Homo sapiens) (UniProt O94907); assay: DKK1 binders on small-molecule microarrays, primary screen, biochemical, small-molecule microarray, 635 nm fluorescence scan (AID 1106); conditions: DKK1 binding, higher = more signal;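 also: score merges emission near 667 nm with signal to noise over three replicate slides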
[20] = system: Inhibin beta A chain (activin A); assay: INHBA (activin A) binders on microarrays, primary screen, biochemical, small-molecule microarray, 635 nm fluorescence scan (AID 1107); conditions: small-molecule microarray binding, higher = more signal;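 also: mouse activin A protein probed at 4.33 µg/mL on printed slides; score merges bound-protein fluorescence near 667 nm with spot signal-to-noise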

Sequence of Torsin-1A-interacting protein 2 (Homo sapiens) (Q8NFQ8 whole entry, looked up): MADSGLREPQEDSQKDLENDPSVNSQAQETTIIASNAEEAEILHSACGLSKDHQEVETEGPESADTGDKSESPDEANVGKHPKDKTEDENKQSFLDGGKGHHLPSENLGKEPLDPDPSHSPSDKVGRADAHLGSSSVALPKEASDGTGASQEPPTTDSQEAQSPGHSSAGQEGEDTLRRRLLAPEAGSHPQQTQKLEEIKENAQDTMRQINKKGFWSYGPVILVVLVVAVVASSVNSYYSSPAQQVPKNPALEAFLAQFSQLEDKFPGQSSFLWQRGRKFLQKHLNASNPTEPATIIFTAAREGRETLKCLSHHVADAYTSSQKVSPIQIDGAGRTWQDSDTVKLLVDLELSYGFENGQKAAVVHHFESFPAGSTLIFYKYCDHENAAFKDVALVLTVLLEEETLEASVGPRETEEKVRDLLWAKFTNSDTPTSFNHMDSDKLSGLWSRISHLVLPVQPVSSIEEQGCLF
Sequence of Follistatin-related protein 3 (Homo sapiens) (O95633 whole entry, looked up): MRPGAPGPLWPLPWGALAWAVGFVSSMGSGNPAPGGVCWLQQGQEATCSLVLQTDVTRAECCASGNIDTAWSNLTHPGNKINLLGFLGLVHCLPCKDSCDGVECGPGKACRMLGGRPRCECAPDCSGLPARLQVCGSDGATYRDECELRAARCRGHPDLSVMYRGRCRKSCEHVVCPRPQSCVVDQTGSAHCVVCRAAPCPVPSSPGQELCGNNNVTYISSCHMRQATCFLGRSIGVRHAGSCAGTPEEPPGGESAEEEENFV
Sequence of Dickkopf-related protein 1 (Homo sapiens) (O94907 whole entry, looked up): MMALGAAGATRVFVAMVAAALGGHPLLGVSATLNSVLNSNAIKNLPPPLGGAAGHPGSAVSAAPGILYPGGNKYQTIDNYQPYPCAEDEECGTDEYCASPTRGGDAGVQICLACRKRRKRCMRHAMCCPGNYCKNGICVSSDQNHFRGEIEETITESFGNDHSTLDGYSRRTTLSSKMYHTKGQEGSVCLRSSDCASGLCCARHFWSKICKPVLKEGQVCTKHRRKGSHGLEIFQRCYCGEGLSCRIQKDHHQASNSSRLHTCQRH
Sequence of Fibroblast growth factor 10 (Homo sapiens) (O15520 whole entry, looked up): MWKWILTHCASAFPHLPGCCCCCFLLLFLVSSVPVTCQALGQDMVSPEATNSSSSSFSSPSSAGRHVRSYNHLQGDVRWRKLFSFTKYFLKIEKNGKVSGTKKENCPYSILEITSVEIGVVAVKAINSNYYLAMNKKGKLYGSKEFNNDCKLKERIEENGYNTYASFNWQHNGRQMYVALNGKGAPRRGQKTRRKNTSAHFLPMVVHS
Sequence of Neurogenic locus notch homolog protein 3 (Homo sapiens) (Q9UM47 whole entry, looked up): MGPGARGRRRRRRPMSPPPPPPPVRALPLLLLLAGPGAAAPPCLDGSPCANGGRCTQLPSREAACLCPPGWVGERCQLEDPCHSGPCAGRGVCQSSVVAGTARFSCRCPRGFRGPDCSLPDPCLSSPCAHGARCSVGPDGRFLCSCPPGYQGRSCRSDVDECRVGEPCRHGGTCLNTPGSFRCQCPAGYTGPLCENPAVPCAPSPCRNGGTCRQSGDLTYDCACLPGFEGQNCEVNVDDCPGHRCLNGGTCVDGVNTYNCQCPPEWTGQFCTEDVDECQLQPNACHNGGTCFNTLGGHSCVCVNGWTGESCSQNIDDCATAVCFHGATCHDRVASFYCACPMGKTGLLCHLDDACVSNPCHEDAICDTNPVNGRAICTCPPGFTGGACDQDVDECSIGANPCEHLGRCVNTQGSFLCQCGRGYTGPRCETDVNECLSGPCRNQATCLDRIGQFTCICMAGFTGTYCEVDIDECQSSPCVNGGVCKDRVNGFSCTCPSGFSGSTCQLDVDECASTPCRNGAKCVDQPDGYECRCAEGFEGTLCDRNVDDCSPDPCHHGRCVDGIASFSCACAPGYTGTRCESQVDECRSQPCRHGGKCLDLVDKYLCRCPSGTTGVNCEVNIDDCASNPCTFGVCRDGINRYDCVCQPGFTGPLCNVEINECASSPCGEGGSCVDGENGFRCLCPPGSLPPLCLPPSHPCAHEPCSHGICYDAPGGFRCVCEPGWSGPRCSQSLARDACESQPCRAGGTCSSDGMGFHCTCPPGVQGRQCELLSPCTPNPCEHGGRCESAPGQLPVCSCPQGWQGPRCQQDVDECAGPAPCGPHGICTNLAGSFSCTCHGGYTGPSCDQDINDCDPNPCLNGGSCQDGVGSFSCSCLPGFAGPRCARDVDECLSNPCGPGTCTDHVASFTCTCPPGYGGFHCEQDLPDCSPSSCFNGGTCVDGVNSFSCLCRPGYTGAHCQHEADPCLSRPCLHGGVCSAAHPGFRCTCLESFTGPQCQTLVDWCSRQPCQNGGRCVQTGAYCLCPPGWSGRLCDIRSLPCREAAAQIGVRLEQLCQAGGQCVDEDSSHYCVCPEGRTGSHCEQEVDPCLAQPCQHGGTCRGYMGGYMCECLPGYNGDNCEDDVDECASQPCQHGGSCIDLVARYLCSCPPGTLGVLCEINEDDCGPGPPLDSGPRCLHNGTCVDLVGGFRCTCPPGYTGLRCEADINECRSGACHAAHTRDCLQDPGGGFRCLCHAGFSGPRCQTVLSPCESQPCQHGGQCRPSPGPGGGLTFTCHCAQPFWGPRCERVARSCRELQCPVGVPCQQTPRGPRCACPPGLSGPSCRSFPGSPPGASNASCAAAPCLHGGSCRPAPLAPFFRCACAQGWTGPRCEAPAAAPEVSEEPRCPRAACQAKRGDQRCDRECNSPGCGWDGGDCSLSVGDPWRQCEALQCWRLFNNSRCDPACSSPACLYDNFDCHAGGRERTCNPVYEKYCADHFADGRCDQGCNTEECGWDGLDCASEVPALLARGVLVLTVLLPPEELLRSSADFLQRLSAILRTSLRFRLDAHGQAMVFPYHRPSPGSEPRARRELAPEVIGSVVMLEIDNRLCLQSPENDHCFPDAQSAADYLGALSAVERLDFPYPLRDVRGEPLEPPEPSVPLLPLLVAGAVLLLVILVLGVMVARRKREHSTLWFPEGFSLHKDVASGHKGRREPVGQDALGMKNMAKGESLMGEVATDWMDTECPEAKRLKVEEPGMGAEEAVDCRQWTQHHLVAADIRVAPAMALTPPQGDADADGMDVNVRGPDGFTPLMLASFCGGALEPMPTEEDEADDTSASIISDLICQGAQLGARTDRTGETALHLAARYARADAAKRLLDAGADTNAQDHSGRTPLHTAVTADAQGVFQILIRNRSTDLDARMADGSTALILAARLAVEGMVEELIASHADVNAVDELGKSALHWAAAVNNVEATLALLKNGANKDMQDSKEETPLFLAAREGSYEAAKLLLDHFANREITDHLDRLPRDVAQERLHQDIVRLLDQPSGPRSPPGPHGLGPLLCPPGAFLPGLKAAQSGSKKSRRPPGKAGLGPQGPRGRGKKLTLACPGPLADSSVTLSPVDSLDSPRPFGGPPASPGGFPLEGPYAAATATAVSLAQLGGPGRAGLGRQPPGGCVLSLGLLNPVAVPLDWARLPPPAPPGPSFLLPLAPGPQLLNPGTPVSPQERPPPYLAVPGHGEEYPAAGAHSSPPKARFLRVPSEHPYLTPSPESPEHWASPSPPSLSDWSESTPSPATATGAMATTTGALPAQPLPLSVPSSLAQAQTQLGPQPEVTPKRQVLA
Sequence of Epidermal growth factor receptor (Homo sapiens) (P00533 whole entry, looked up): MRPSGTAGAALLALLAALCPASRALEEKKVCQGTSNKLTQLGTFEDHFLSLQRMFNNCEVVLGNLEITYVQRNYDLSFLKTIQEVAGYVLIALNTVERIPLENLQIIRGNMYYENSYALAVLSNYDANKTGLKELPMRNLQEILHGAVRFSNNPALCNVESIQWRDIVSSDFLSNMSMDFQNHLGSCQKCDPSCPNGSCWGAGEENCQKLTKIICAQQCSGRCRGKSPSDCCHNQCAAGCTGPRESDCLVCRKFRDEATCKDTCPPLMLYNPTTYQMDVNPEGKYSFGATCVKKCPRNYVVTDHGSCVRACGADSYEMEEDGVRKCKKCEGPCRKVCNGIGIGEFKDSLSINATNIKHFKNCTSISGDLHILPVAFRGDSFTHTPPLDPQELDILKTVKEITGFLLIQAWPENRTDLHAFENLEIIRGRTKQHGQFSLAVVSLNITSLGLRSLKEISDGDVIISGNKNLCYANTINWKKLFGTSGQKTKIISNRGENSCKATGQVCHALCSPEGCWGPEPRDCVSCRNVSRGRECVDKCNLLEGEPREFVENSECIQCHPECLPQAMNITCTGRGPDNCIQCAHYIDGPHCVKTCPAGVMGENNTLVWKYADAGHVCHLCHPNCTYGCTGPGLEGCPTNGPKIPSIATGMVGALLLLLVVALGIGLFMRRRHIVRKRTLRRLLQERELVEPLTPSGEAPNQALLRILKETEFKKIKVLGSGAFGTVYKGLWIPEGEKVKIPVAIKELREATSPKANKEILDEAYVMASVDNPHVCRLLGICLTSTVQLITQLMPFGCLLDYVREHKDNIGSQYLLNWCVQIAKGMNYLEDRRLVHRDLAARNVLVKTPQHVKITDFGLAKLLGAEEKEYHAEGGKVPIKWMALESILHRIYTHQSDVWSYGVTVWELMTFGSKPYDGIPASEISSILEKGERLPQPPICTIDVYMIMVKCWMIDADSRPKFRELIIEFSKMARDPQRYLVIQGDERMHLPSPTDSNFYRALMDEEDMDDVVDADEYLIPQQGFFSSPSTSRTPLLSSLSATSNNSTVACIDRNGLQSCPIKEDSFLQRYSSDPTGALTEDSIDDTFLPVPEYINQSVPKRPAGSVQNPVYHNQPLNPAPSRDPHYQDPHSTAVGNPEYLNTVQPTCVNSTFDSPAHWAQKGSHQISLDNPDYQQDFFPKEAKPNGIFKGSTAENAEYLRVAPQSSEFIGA

CC(C)=CCCC(C)=CCON=C1C[C@@H](O)[C@@H](O)[C@@H]2[C@@H]3C(=O)N(Cc4ccccc4)C(=O)[C@@H]3CC[C@@H]12
composite z-score [1]: 1.09 | z-score [2]: 0.432 (inactive) | z-score [3]: -0.114 (inactive) | z-score [4]: -0.535 (inactive) | composite z-score [5]: -0.859 | z-score [6]: 0.326 (inactive) | composite z-score [7]: -0.114 | composite z-score [8]: 1.33 | composite z-score [9]: 0.637 | composite z-score [10]: 0.012 | composite z-score [11]: 0.786 | composite z-score [12]: -0.382 | composite z-score [13]: -1.12 | z-score [14]: -0.216 (inactive) | composite z-score [15]: 1.14 | composite z-score [16]: 0.279 | composite z-score [17]: 0.696 | composite z-score [18]: 0.955 | composite z-score [19]: 1.04 | composite z-score [20]: 1.09

O=C(NN=C1C[C@@H](O)[C@@H](O)[C@@H]2[C@@H]3C(=O)N(C4CCCCC4)C(=O)[C@@H]3CC[C@@H]12)OCc1ccccc1
composite z-score [1]: -0.492 | z-score [2]: 0.313 (inactive) | z-score [3]: -0.452 (inactive) | z-score [4]: -0.157 (inactive) | composite z-score [5]: -0.181 | z-score [6]: 0.572 (inactive) | composite z-score [7]: -0.372 | composite z-score [8]: -0.248 | composite z-score [9]: 0.256 | composite z-score [10]: -0.0262 | composite z-score [11]: 0.174 | composite z-score [12]: 0.261 | composite z-score [13]: 0.515 | z-score [14]: 0.662 (inactive) | composite z-score [15]: 0.0342 | composite z-score [16]: 0.0686 | composite z-score [17]: -0.0311 | composite z-score [18]: 0.524 | composite z-score [19]: -0.0447 | composite z-score [20]: -0.347
